PubChem BioAssay (EPA / NIEHS)
The source made the active and inactive calls. Rule for the calls: active = hit-call score of the fitted dose curve at least 0.9, where 1 is the maximum; inactive = score below 0.9.

How the values were obtained:
[1] = ATG_CRE_CIS: Attagene CIS-FACTORIAL HepG2 Assay for human cAMP Responsive Element (CRE) binding protein 3 (AID 2282926); conditions: HepG2 CRE cis-reporter, Attagene multiplexed mRNA; actives raise or lower the signal
Procedure, shortened: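 Induced reporter mRNA from a CRE cis element, measured in HepG2 among many multiplexed units at 24 h. Detection used RT-PCR plus capillary electrophoresis of fluorescent fragments; DMSO served as negative control.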

[2] = ATG_CMV_CIS: Attagene CIS-FACTORIAL HepG2 Assay for human CMV (Internal Marker) (AID 2282928); conditions: HepG2 CMV promoter reporter, transcription factor profiling; actives raise or lower the signal;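 note: endpoint acts as a background internal control marker rather than a target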
Procedure, shortened: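 Bidirectional fits against DMSO are applied to reporter mRNA, read by RT-PCR with capillary electrophoresis, from HepG2 cells exposed 24 h. The endpoint serves as an internal CMV background marker within the cis-factorial reporter panel.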

[3] = ATG_DR4_LXR_CIS: Attagene CIS-FACTORIAL HepG2 Assay for human Liver X Receptor (LXR), DR4 submotif (AID 2282929); conditions: HepG2 Attagene DR4 cis-reporter, mRNA transcription; actives raise or lower the signal
Procedure, shortened: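 After transient transfection with multiplexed cis-promoter reporter units, HepG2 cells received test chemicals for 24 h. Reporter mRNA induction, detected by fluorescence after RT-PCR and capillary electrophoresis, was scored relative to DMSO.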

[4] = target: Aryl hydrocarbon receptor (Homo sapiens) (UniProt P35869); experiment: ATG_Ahr_CIS: Attagene CIS-FACTORIAL HepG2 Assay for human Aryl Hydrocarbon Receptor (Ahr) (AID 2282930); conditions: HepG2 AhR cis-factorial reporter transcription; actives raise or lower the signal
Procedure, shortened: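 Values derive from bidirectional fitting against DMSO negative control. Underlying signal: cis-element reporter mRNA in transiently transfected HepG2, harvested 24 h post-dose and measured by RT-PCR plus capillary electrophoresis.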

[5] = ATG_AP_1_CIS: Attagene CIS-FACTORIAL HepG2 Assay for human Activator Protein 1 (AP-1) (AID 2282931); conditions: HepG2 Attagene cis-factorial AP-1 reporter mRNA; actives raise or lower the signal
Procedure, shortened: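 After 24 h incubation with test chemical, RNA from transfected HepG2 cells was reverse-transcribed, amplified, fluorescently labelled and digested before capillary electrophoresis. Reporters were driven by cis-regulatory promoters; activity fitted bidirectionally versus DMSO.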

[6] = ATG_AP_2_CIS: Attagene CIS-FACTORIAL HepG2 Assay for human Activator Protein 2 (AP-2) (AID 2282932); conditions: HepG2 AP-2 cis-reporter, Attagene transcription factor profiling; actives raise or lower the signal
Procedure, shortened: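 Assay in transfected HepG2 with promoter-regulated reporters, 24 h incubation after dosing. Signal is reporter mRNA fluorescence (RT-PCR, capillary electrophoresis), analysed for both increases and decreases relative to DMSO controls.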

Measured: outcome

Chain of Aryl hydrocarbon receptor (Homo sapiens) (P35869 whole entry, looked up): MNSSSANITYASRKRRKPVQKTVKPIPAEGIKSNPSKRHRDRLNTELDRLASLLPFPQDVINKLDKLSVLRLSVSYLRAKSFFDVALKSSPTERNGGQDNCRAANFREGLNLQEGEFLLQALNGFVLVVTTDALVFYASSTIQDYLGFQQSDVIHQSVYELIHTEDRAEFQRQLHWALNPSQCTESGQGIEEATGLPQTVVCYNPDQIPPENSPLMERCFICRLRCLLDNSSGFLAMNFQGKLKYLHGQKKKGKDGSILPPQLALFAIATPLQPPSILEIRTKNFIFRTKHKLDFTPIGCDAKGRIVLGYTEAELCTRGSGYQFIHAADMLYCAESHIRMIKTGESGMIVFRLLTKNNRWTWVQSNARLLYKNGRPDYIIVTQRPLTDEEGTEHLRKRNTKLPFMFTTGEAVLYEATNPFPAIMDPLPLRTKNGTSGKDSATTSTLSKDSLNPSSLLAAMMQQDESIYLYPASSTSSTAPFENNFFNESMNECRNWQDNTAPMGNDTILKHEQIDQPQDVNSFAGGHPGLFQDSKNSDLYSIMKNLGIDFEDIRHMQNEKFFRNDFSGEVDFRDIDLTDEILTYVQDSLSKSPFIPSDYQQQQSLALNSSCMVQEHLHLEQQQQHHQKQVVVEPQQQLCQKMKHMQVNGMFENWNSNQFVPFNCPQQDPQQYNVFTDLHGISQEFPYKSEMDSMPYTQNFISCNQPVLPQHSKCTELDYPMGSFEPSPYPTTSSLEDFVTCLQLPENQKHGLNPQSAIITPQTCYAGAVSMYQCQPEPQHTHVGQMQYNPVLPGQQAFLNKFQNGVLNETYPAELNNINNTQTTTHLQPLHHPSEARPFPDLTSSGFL

CC1=CC[C@@H](C(C)(C)O)CC1
inactive: all assays above
